Source: ChEMBL document CHEMBL3988442, “University of Dundee, Small-Polar-MMV Screening Library” (2021)
For part of these data: Entries with a potency or affinity are not part of this list.

How the values were obtained:
Parameters in all cases: scale not given: direction of the effect not stated beside the values
[1] = target: Protein translocase subunit SecA (Escherichia coli (strain K12)) (UniProt P10408); assay: Assay to Identify E. coli SecA ATPase Inhibitors; format: functional; conditions: 30 µM
[2] = target: T1, Ubiquitin-activating enzyme e1, putative (Leishmania donovani (strain BPK282A1)) (UniProt E9BSI1); assay: Leishmania donovani Ubiquitin Activating Enzyme (LdE1); format: functional; conditions: 30 µM
T1 sequence (whole entry): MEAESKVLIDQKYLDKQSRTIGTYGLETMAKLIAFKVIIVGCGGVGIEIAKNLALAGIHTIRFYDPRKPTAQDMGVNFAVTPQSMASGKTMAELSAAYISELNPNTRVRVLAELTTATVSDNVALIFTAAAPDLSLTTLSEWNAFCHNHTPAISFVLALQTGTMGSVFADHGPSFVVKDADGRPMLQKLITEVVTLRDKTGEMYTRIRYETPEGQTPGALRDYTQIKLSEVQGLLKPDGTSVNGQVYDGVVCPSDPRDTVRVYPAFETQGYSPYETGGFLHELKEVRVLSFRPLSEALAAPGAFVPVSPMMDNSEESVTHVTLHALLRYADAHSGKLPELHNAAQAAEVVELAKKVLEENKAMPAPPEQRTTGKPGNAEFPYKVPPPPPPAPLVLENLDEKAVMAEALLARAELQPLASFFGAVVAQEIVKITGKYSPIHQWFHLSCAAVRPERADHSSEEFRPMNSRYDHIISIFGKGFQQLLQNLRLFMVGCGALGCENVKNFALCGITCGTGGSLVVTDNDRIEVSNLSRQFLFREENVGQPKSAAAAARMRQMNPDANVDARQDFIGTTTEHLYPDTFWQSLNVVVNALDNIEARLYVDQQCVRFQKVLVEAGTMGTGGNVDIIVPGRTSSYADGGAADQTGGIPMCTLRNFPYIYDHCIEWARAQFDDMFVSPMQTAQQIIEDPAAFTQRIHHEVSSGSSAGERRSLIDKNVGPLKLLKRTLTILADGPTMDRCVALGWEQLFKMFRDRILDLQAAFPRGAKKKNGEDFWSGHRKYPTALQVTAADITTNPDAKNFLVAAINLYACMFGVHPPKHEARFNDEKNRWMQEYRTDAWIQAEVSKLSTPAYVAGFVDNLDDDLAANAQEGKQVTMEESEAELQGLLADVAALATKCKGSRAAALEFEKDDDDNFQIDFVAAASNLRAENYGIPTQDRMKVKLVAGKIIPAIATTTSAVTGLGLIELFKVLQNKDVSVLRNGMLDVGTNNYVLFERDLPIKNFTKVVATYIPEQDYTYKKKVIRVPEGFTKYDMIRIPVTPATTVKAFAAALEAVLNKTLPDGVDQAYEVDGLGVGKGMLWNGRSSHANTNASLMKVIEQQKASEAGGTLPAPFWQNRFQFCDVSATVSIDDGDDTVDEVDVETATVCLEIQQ

[3] = target: T2, Aspartate--tRNA(Asp/Asn) ligase (Mycobacterium tuberculosis (strain ATCC 25618 / H37Rv)) (UniProt P9WFW3); assay: Assay for Asp RNA synthetase-1 from Mycobacterium tuberculosis; format: functional; conditions: 30 µM; also: in the data most compounds retested in dose-response had high values
T2 sequence (whole entry): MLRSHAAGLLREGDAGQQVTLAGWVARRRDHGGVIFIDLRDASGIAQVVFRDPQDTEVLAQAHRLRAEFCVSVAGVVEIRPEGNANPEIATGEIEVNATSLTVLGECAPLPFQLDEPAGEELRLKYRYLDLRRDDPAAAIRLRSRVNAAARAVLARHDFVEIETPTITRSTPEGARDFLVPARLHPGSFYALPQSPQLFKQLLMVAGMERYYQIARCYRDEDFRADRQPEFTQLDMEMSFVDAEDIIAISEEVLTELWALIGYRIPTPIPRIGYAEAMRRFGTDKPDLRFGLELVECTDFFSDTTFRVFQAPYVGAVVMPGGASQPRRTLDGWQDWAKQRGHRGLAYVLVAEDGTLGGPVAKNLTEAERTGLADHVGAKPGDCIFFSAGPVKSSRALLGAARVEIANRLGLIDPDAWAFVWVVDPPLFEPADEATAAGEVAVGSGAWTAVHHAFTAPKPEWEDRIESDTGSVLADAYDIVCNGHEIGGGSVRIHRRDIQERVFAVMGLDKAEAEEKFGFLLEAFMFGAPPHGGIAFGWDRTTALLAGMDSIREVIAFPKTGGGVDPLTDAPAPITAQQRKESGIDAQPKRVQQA

[4] = target: AMP-activated protein kinase, AMPK (Homo sapiens) (UniProt P54646+O43741+P54619+Q9UGJ0+Q9Y478+Q13131+Q9UGI9); assay: AMP-dependent Kinase enzyme assay. An in vitro enzyme assay that detects ADP turnover that is directly proportional to AMPK activity. This uses naive AMPK that is activated during the assay with MK-8722; format: functional; conditions: 30 µM
[5] = target: Sialic acid-binding Ig-like lectin 9 (Homo sapiens) (UniProt Q9Y336); assay: Hs-Siglec9 ALPHAscreen SOP 20170721; conditions: 10 µM
Trypanosoma cruzi = assay: Trypanosoma cruzi phosphomannomutase and mannose-1-phosphate guanylyltransferase assay; format: functional; conditions: 10 µM
[6] = target: T3, Arginase-2, mitochondrial (Homo sapiens) (UniProt P78540); assay: in vitro enzyme assay to detect the production of urea directly proportional to the activity of Arginase II; format: functional; conditions: 33.3 µM; also: in the data most compounds retested in dose-response had high values
T3 sequence (whole entry): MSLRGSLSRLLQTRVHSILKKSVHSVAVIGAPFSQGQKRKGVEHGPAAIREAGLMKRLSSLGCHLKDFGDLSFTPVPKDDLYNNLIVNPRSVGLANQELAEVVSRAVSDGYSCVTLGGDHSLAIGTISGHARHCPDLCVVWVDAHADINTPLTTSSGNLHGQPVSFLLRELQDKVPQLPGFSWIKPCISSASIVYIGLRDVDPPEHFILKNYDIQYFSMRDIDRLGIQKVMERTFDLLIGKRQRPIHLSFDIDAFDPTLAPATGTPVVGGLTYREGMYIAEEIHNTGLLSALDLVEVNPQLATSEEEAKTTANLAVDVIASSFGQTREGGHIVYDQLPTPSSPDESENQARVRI

[7] = target: T4, Proteasome subunit beta (Trypanosoma cruzi) (UniProt O96673); assay: Trypanosoma cruzi proteasome chymotrypsin-like activity (TcProtChymo) assay.; also: in the data most compounds retested in dose-response had high values; format: functional; conditions: 9.37 µM
T4 sequence (whole entry): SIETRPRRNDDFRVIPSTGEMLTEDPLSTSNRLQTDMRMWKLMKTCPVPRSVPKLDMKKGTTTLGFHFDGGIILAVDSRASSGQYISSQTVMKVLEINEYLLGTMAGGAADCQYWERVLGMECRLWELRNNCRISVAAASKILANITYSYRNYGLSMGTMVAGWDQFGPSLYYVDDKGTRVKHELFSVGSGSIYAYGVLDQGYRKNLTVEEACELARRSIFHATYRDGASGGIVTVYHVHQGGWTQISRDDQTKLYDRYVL

Homo sapiens = species on record: Homo sapiens; assay: To identify inhibition of the IFN signalling (Jak-Stat) pathway via expression of an eGFP reporter gene under the control of an IFN-stimulated response element (ISRE) containing MxA promoter.; format: functional; conditions: 30 µM
[8] = target: Shiga toxin 2 (Escherichia coli O157:H7) (UniProt P09385+P09386); assay: E. coli 0.157:H7 Shiga Toxin SOP - stx2 screening assay; format: functional; conditions: 30 µM
[9] = target: T5, Tyrosyl-tRNA synthetase, putative (Trypanosoma cruzi (strain CL Brener)) (UniProt Q4DSP6); assay: Trypanosoma cruzi tyrosyl tRNA synthetase (TcYRS) _High Tyrosine SOP; format: functional; conditions: 30 µM; also: in the data most compounds retested in dose-response had high values
T5 sequence (whole entry): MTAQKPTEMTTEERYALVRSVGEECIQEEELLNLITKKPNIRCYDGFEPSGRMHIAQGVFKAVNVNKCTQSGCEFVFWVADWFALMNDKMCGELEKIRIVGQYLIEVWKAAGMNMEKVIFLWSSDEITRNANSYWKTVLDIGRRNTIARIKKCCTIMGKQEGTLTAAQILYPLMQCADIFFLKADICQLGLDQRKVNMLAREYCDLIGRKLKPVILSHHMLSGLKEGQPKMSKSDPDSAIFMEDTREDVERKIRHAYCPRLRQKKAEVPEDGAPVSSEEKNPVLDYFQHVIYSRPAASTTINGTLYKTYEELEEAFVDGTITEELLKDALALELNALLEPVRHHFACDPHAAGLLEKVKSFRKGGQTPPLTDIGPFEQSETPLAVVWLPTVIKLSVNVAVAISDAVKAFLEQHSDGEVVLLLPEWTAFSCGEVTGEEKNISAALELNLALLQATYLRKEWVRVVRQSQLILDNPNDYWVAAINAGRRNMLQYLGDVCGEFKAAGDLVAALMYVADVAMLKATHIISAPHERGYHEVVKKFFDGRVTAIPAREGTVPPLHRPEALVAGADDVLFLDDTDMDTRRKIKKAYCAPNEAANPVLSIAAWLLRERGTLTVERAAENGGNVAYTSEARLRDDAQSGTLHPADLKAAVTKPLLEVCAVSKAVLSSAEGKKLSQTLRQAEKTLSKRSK

[10] = target: T5, Tyrosyl-tRNA synthetase, putative (Trypanosoma cruzi (strain CL Brener)); assay: Trypanosoma cruzi tyrosyl tRNA synthetase (TcYRS) SOP; format: functional; conditions: 30 µM
[11] = target: Chromo domain-containing protein 1 (Saccharomyces cerevisiae (strain ATCC 204508 / S288c) (Baker's yeast)) (UniProt P32657); assay: ScCHD-1 Enzyme Inhibition Assay; format: functional; conditions: 30 µM; also: in the data most compounds retested in dose-response had high values
Chain of Chromo domain-containing protein 1 (Saccharomyces cerevisiae (strain ATCC 204508 / S288c) (Baker's yeast)) (P32657 whole entry, the tested form may be a part): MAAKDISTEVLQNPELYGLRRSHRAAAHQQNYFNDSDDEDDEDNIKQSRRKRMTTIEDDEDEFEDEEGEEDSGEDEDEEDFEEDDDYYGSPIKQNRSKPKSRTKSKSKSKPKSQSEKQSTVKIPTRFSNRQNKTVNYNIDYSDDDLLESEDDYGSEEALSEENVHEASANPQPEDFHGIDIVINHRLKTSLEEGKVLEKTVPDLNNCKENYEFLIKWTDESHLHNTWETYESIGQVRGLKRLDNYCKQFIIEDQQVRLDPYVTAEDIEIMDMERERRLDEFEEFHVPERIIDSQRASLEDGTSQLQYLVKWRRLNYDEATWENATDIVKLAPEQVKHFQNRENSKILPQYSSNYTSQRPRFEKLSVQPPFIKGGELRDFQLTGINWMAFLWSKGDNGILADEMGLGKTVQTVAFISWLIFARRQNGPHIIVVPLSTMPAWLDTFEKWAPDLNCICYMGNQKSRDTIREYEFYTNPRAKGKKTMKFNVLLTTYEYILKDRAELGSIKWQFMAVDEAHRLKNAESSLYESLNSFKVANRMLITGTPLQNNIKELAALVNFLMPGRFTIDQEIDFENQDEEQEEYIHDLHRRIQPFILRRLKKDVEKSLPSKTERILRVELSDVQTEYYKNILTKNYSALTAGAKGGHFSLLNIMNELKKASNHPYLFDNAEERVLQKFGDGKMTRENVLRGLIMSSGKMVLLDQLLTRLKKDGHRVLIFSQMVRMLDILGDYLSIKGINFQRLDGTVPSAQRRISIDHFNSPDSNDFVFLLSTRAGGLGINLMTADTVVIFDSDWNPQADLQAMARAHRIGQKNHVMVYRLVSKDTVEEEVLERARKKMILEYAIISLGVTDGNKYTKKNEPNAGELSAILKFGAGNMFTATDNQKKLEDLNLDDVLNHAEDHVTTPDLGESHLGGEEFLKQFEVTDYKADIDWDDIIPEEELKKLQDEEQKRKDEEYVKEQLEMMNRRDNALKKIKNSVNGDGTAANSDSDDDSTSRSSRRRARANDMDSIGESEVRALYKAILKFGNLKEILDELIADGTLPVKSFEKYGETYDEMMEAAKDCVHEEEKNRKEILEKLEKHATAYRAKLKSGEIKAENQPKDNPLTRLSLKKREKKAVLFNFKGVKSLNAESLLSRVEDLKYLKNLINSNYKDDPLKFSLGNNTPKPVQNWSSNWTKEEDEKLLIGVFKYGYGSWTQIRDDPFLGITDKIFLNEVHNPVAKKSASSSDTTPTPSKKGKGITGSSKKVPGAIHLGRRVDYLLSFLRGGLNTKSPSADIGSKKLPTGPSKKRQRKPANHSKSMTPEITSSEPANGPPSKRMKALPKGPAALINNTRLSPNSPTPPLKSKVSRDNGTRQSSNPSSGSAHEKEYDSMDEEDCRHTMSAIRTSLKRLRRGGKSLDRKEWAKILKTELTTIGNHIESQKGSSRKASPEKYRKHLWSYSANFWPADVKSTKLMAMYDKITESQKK

Chain of Protein translocase subunit SecA (Escherichia coli (strain K12)) (P10408 whole entry): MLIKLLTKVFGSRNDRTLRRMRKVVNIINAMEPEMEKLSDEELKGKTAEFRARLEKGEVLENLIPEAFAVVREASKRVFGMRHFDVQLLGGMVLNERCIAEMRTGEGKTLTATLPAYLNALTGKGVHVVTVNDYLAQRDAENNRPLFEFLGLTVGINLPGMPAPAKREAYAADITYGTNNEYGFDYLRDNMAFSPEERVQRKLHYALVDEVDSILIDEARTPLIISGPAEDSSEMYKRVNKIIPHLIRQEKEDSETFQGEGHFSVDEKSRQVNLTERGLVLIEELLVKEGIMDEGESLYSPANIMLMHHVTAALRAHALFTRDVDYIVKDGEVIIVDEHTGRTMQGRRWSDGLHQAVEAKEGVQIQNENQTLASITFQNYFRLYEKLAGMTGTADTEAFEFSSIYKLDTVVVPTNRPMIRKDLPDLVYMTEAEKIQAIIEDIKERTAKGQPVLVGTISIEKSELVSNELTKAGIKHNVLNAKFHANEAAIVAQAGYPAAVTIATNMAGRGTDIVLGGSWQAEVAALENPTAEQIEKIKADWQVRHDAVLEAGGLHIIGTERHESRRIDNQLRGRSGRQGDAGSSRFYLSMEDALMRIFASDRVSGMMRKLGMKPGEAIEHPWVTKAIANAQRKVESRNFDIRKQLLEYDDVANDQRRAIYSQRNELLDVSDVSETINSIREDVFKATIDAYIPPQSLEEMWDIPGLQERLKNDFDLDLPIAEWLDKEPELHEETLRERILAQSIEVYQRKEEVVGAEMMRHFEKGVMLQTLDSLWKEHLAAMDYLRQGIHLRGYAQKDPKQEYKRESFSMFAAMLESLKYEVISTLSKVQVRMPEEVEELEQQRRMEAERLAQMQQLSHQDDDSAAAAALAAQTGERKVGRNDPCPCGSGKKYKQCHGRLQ
Chain of Sialic acid-binding Ig-like lectin 9 (Homo sapiens) (Q9Y336 whole entry): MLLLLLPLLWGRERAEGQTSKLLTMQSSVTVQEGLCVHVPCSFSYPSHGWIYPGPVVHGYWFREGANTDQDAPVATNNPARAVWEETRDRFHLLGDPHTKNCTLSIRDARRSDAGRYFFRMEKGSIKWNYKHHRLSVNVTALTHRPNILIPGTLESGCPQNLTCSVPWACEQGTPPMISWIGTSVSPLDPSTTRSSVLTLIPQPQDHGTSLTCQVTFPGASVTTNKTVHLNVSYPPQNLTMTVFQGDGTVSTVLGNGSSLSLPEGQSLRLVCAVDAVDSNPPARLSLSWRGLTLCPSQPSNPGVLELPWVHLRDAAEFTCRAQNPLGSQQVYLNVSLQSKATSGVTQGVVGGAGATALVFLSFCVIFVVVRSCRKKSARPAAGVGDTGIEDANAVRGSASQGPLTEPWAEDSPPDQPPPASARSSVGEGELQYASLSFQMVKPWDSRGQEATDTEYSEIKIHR

Row | Structure (SMILES) | Percent Effect [1] | Percent Effect [2] | Percent Effect [3] | Percent Effect [4] | Percent Effect [5] | Percent Effect (Trypanosoma cruzi) | Percent Effect [6] | Percent Effect [7] | Percent Effect (Homo sapiens) | Percent Effect [8] | Percent Effect [9] | Percent Effect [10] | Percent Effect [11]
1 | CC(C)CN1CCC2(C1)CN(c1ncccn1)C2 | -1.21% | 13.3% | 3.02% | 6.7% | -5.1% | -3.15% | -3.03% | 10.3% | 5.15% | -15.1% | 5.32% | 11.5% | -4.75%
2 | COc1ncccc1CN1C[C@@H]2COC[C@]2(COCC2CC2)C1 | -2.06% | 1.33% | 0.116% | 0.466% | 5.34% | -9.23% | 24.5% | 14.4% | 2.6% | -25.1% | 6.35% | 2.56% | -9.86%
3 | c1ccc(CN2CC[C@H]3CO[C@H](CNc4ncccn4)[C@H]3C2)nc1 | -2.49% | 8% | -3.84% | 2.38% | 4.32% | -0.772% | -54.3% | 9.74% | -5.93% | 3.55% | 2.08% | 12.5% | -8.55%
4 | CC(=O)N1CCOCC2(CN(Cc3ccccn3)CCO2)C1 (configuration not stated) | -4.37% | -2.67% | 0.233% | -1.22% | -2.37% | 4.25% | 2.33% | 9.74% | -30.1% | -6.22% | 2.08% | 2.5% | -3.93%
5 | Cc1cc(CN2CC[C@H]3C[C@H](C)O[C@@H]3C2)no1 | -1.91% | 18.9% | -4.38% | -0.664% | -1.18% | 3.23% | 5.41% | 9.96% | 17.4% | -1.03% | 7.57% | 17.9% | 1.93%
6 | c1cncc(CO[C@H]2CO[C@@]3(CCN(Cc4ccoc4)C3)C2)c1 | -2.55% | -1.33% | -2.79% | 7.6% | 8.75% | -4.32% | -6.16% | 12.6% | 2.27% | -19.8% | 2.12% | -2.56% | 1.04%
7 | c1cncc(OC[C@]23COC[C@H]2CN(Cc2cccs2)C3)c1 | -3.94% | 5.41% | 4.12% | 0.208% | -2.85% | -2.34% | -0.417% | 6.85% | 11.9% | -3% | 6.93% | 15.8% | 4.29%
8 | O=C(Cc1cccs1)N1C[C@@H]2OCCN(CC3CCCO3)[C@@H]2C1 (some centres not stated) | -3.88% | 0% | -5.27% | -1.33% | 4.51% | -2.58% | -0.399% | 15.3% | 15.2% | -19.8% | 2.08% | 6.17% | -0.242%
9 | Cc1ccc(CN2CCC3(CC2)C(=O)N(C)c2ccccc23)s1 | -4.09% | 8.11% | 7.84% | -1.34% | 6.95% | -0.781% | 2.08% | 16.8% | 20.4% | -2.26% | 7.92% | 11% | 5.6%
